Screens as filed in PubChem BioAssay.
MITF TRPM1 HTS: activators of MITF-driven TRPM1 promoter reporter, primary screen, cell-based, SK-MEL-5, luciferase, single point. activation, % at 12.5 µM. SK-MEL-5 TRPM1-promoter luciferase, 24 h; % of positive control, neutral wells = 0. 300,000 compounds, 0.75% hits;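 active means mean activation of at least 80% with every replicate also reaching 80%; inconclusive means mean reaches 80% but some replicate falls short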;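 further: 0% = neutral control wells and 100% = parthenolide positive control wells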
MLL AF4-AF9 inh: inhibitors of AF4 peptide binding to AF9, primary screen, biochemical, AlphaScreen, biotin-AF4 peptide, FLAG-AF9, single point | Protein AF-9 (Homo sapiens), P42568 | inhibition, % at 10 µM | 350,000 compounds, 0.47% hits | AID 651704, 2012;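 active means every replicate reaching a set inhibition limit, whatever the replicate mean, cut at about 25% in these data; inconclusive means mean inhibition reaches that limit but some replicates miss it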;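 further: 0% = plate neutral control median and 100% = total signal loss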
Target sequence (P42568 whole entry, looked up): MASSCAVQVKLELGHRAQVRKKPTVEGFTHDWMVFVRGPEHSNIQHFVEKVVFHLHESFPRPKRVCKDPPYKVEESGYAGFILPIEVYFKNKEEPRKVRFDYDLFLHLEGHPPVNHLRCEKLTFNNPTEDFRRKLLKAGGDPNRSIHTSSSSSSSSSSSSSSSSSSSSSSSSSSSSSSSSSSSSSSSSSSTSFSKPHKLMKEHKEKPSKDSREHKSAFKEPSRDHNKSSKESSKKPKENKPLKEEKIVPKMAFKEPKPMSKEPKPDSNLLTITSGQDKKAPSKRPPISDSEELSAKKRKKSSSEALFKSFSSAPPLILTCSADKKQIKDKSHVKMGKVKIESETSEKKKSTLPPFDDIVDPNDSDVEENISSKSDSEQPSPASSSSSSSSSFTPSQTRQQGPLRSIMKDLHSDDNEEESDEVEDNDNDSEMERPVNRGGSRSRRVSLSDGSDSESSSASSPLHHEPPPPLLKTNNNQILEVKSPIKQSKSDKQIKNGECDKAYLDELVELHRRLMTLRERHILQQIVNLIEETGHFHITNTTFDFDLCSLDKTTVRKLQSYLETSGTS
SMARCA2 act: SMARCA2 (BRM) function activators, primary screen, cell-based, luminescence, high throughput. MG213 cells, MMTV-luciferase reporter, dexamethasone, overnight. activation, % at 9.1 µM. 370,000 compounds, 1% hits. AID 652017, 2013; in the data active means activation above about 7.8%;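 further: 0% = vehicle wells and 100% = reference activator wells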
Wnt act: Wnt/beta-catenin pathway activators, primary screen, cell-based, plate reader, single point; Wnt/beta-catenin reporter cell assay, activator; activation, % at 9.35 µM; 300,000 compounds, 1.2% hits; AID 743398, 2014; in the data active means activation above about 30%, passing the limit was not always enough; inconclusive means no clear call, values can overlap the other calls;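 further: 0% = neutral control wells and 100% = positive control wells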
FGF22 binding: binders of human FGF22 protein, primary screen, FGF22 synaptogenesis inhibitor project, biophysical, thermal shift, single point. Fibroblast growth factor 22 (Homo sapiens), Q9HCT0. activity (Tm shift, normalised), % at 9.99 µM. AID 651658, 2012. 340,000 compounds, 1.5% hits. recombinant FGF22 thermal shift, SYPRO orange fluorescence; percent of sucrose octasulfate shift, DMSO zero;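 active means mean Tm shift, scaled 0 neutral to 100 positive control, at about 1.3% or above, every replicate too, limit read from the data; inconclusive means no clear call, values can overlap the other calls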
esBAF inh: Bmi1 luciferase reporter increase in mESCs, primary screen, esBAF inhibitor project, mouse ES cells, Bmi1 luciferase knock-in, single point; reporter increase, % at 12.5 µM; AID 602393, 2012; 24 h; 100% = twice the neutral-well signal; 350,000 compounds, 2% hits; in the data active means activation above about 40%; inconclusive means no clear call, values can overlap the other calls;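 further: 0% = median of the plate's neutral control wells and 100% = double that signal; a rise in the Bmi1 reporter signal indicates esBAF inhibition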
SMARCA2 conf: SMARCA2 (BRM) function activators, confirmation, cell-based, luminescence, triplicate | shares compounds with SMARCA2 act | MG213 cells, MMTV-luciferase with dexamethasone, overnight; MG213 cells expressing E1A, Rb sequestered; DMSO wells 0%, reference activator 100% | activation, % at 9.1 µM | 3,500 compounds, 30% hits | AID 652260, 2013;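 active means activation above its plate's cutoff, the mean activation of tested wells plus 3 SD, cut at about 7.9% in these data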
GAL4-VP16 Luc: GAL4-VP16 luciferase reporter activation, counter-screen for SMARCA2 (BRM) activator project, cell-based, pG5luc, luminescence, high throughput | shares compounds with SMARCA2 act | HEK293 GAL4-VP16 pG5luc reporter; scaled: DMSO wells 0%, SAHA wells 100% | activation, % at 9.1 µM | 3,500 compounds, 41% hits | AID 686939, 2013;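 active means activation above the solvent-only control well mean plus 3 SD, averaged across control plates, cut at about 5.2% in these data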
Numbers without * were called inactive; ? = inconclusive; / = not tested or not shown. Most compounds without a hit are left out; they make up all but 4.3% or so of the library.

SMILES | MITF TRPM1 HTS | MLL AF4-AF9 inh | SMARCA2 act | Wnt act | FGF22 binding | esBAF inh | SMARCA2 conf | GAL4-VP16 Luc
Cc1noc(C)c1S(=O)(=O)Nc1ccc2c(c1)CC(=O)N([C@H](C)CO)C[C@@H](C)[C@H](CN(C)Cc1ccc(C(=O)O)cc1)O2 | / | -3.3 | / | / | 0.1 | -1.7 | / | /
O=C(COC(=O)CN1C(=O)c2ccccc2C1=O)Nc1ccc(S(=O)(=O)N2CCCC2)cc1 | 5.9 | / | 9.4* | 2.1 | / | -10.0 | -5.7 | 0.5
COCCNC(=O)/C(C#N)=C/c1ccc2c(c1)OCO2 | 9.0 | 0.1 | 9.1* | 4.3 | 43.6* | -1.5 | 5.0 | 2.1
Cc1ccc(S(=O)(=O)N[C@H]2CC[C@@H](CC(=O)O)O[C@@H]2CO)cc1 | / | -4.6 | / | / | 0.3 | -2.2 | / | /
CCc1nnc(N/N=C\c2ccc(OC(C)=O)c(OC)c2)n1N | -8.9 | -11.7 | 8.6* | 0.7 | -0.2 | -4.1 | -1.6 | 1.6
Cc1nn(-c2ccccc2)c(N)c1-c1ccccc1 | 114.3* | -0.8 | 10.8* | ? | 0.0 | 66.9* | 8.2* | 11.9*
C[C@@H]1CN([C@@H](C)CO)C(=O)c2cc(C#CC3CCCCC3)cnc2O[C@@H]1CN(C)S(C)(=O)=O | / | -1.6 | / | / | -0.2 | 10.4 | / | /
Nc1nc(COc2ccc(Cl)cc2)cs1 | 68.7 | 2.6 | 10.2* | ? | 42.7 | 27.6 | 4.5 | 4.2
CCn1c(C)csc1=NC(=O)c1ccccc1O | 27.2 | -34.2 | 12.1* | 16.0 | 0.0 | ? | 3.6 | 8.0*
O=C(CN1C(=O)COc2ccccc21)NCCCN1CCN(c2ccccc2F)CC1 | -10.1 | 2.8 | -1.2 | 3.2 | -0.1 | 6.4 | / | /
COc1ccc(C#Cc2ccc([C@@H]3[C@H](CO)N4C(=O)CN(C(=O)c5cccnc5)C[C@@H]34)cc2)cc1 | / | -3.3 | / | / | / | / | / | /
CCOC(=O)C1=NN(c2ccc(F)cc2)C2=NC(C)=C(C(=O)OC)C(c3cccs3)N12 (stereo not drawn) | / | / | 8.8* | 0.0 | / | -5.5 | -2.5 | 3.2
CCCC(=Nc1ccc(N)cc1)C1=C(O)C(C(=O)OC)C(C)(C)CC1=O (stereo not drawn) | -7.6 | / | 8.2* | / | / | 18.9 | -3.5 | 3.3
COc1ccc(-n2sc3ccccc3c2=O)cc1 | / | -14.0 | 13.1* | 12.5 | 0.3 | -1.1 | 15.0* | 3.0
O=C(c1ccccc1F)N1CC(=O)N2[C@H](CO)[C@H](c3ccc(-c4ccc(F)cc4)cc3)[C@@H]2C1 | / | -1.0 | / | / | 0.1 | / | / | /
Cn1c(NCc2ccccc2Cl)nc2ccccc21 | 70.7 | -2.8 | 3.6 | 27.8 | 0.0 | ? | / | /
C/C(=N/Nc1ccc([N+](=O)[O-])cc1)c1ccc(C)cc1C | 69.9 | 9.2 | 2.1 | 14.2 | 0.3 | 38.2 | / | /
CCNc1nc(NCC)nc(SCCOc2ccc(C)cc2)n1 | 13.8 | / | 9.6* | / | / | / | 1.4 | 4.6
C[C@@H]1CN([C@@H](C)CO)C(=O)c2cc(C#CC3CC3)cnc2O[C@H]1CN(C)C(=O)Nc1ccccc1 | / | -3.1 | / | / | 0.0 | 0.2 | / | /
Cc1cc2cc(OCc3ccccc3)ccc2n1C | / | 2.3 | 12.8* | 21.9 | / | 22.7 | 4.1 | 8.1*
Cc1cc(/C=C(\C#N)C(=O)NC2CCCCCC2)c(C)[nH]1 | 51.1 | / | 0.5 | / | / | / | / | /
